These entries were drawn from the full list.
aSyn 5UTR act = Activators working through SNCA 5'UTR binding (MLPCN); actives 7.1% (n = 300,000); activity score, % (tested at 7.5 µM), hits read low; alpha-synuclein 5'UTR reporter, activators screen; in the data active = activity score below about -60%
* marks the source's active call; other numbers are inactive results.

SMILES	aSyn 5UTR act
COC(=O)c1ccc(/C=C/c2ccc3cccc(OC)c3n2)cc1	-96.9*
COc1ccc(C(=O)/C=C/c2cc(C(=O)O)cc3c2OCOC3)c(O)c1	-75.4*
Cn1cnc2cc(NCc3ccccc3Cl)ccc21	-92.2*
CNC(=O)c1sc2nc(-c3ccc(OC)cc3)cn2c1C	-138.5*
c1ccc(CNc2nc3ccccc3[nH]2)cc1	-78.5*
Cc1ccc(O)c(N=NC2=C(O)CC(C)(C)CC2=O)c1	64.8
Cc1ccccc1NC(=O)Nc1ccc(C(F)(F)F)cc1	-100.3*
CS(=O)(=O)c1ccc2nc(NC(=O)c3ccccc3Cl)sc2c1	-108.8*
Cc1ccn(-c2ccc(NC(=O)c3cccs3)cc2)n1	-63.0*
O=C(NCCc1ccccc1)c1ccccc1NS(=O)(=O)N1CCCC1	-88.1*
COc1ccc2nc(NC(=O)c3ccc(F)cc3)sc2c1	-155.6*
COc1cc2c(cc1OC)C(c1cccs1)N(C(=S)NC(C)C)CC2 (stereo not given)	-73.7*
COC(=O)c1ccc(CO/N=C2\CCCc3nonc32)cc1	-122.1*
CCc1c(C)nc(SCC(=O)c2cccs2)c(C#N)c1C	-269.3*
Cc1cc(C(=O)COC(=O)c2ccc(N)c([N+](=O)[O-])c2)c(C)n1Cc1ccc2c(c1)OCO2	-164.0*
Cc1ccc(N/C=C(/C#N)c2ccsc2)cc1	-174.9*
COc1cc(/C=C(\C#N)C(=O)Nc2cccc(C(=O)O)c2)ccc1OCc1ccc(F)cc1	-90.2*
N/C(=N\OC(=O)c1ccc(Cl)cc1Cl)c1cccnc1	-70.5*
CN1CCN(/N=C/c2ccc(-c3ccc([N+](=O)[O-])cc3Cl)o2)CC1	-103.6*
CNC(=O)COC(=O)c1ccc(-c2nc3ccccc3s2)s1	-160.7*
Cc1c(C(=O)N2CCc3ccccc3C2)oc2ccccc12	-98.0*
Cc1ccccc1OCC(=O)Nc1nc2ccccc2[nH]1	-111.2*
CCc1ccccc1NC(=O)c1cc(-c2cccc(O)c2)on1	-81.3*
NC(=O)c1c(NC(=O)c2ccco2)sc2c1CCC2	-276.9*
Oc1ccc(/C(Cc2ccc3ccccc3n2)=N\Nc2ccccc2)c(O)c1	-89.7*
SMILES	aSyn 5UTR act
CSc1ccccc1NC(=O)COc1ccc(Cl)cc1	-61.9*
O=C(COc1ccc(Br)cc1CO)Nc1ccccc1F	-180.6*
CC(=O)NC(c1ccc(C)cc1)c1cc(Cl)c2cccnc2c1O (stereo not given)	59.9
O=C(Nc1cccnc1)c1cc(-c2cc(Cl)ccc2O)n[nH]1	-219.1*
O=C(Nc1ccc(NC(=O)c2ccco2)nc1)c1cccnc1	-75.3*
COc1ccc2c(c1)CC/C2=N\OC(=O)c1ccccc1C	-136.4*
O=C(Nc1nccs1)c1ccccn1	-123.4*
Cc1cc(NC(=O)c2ccc(NC(=O)C3CCCO3)cc2)ccc1Br (stereo not given)	-120.7*
COc1ccccc1CNC(=O)CSc1ccccc1	-100.5*
O=C(c1cccs1)N(C(=O)c1cccs1)c1ccc(Br)cn1	-144.3*
Clc1ccc(-c2noc(CN3CCCC3)n2)cc1	-85.9*
COc1ccc(OC)c(-c2csc(NC(=O)c3ccc(F)cc3)n2)c1	-201.7*
CC(/C=N/Nc1nnc(C)c(=O)[nH]1)=C\c1ccccc1	-97.3*
N#C/C(=C(/O)CN1CCCC1)c1nc(-c2ccccc2)cs1	-115.2*
CCc1ccc(Nc2cnn(-c3nc4ccccc4s3)c(=O)c2Cl)cc1	-80.5*
CNC(=O)c1ccc(Nc2nc(-c3ccccc3)nc3ccccc23)cc1	-89.8*
O=C(Nc1ccccc1)Nc1ccccc1Br	-93.6*
CC(C)=CC(=O)Nc1nnc(C(C)C)s1	-119.4*
COc1ccc(/C=C/c2nc(-c3ccccc3O)n[nH]2)cc1	-74.4*
O=C(c1cc2c(s1)-c1ccccc1OC2)N1CCCC1	-104.6*
CN(Cc1cn[nH]c1-c1ccc(-c2ccccc2)cc1)CC1CCOCC1	-93.1*
CN(C)c1ccc(NC(=O)c2ccc(COc3cccc(Cl)c3)o2)cc1	-112.0*
Cc1c(Cl)cnc(NC(=O)COC(=O)c2ccc3ncsc3c2)c1Cl	67.1
Fc1cccc(Cl)c1CSc1nnc(-c2ccncc2)o1	-109.1*
Cc1csc(-c2coc3cc(O)cc(C)c3c2=O)n1	-207.1*
SMILES	aSyn 5UTR act
CCn1c2ccccc2c2cc(NC(=O)CSc3nnc(-c4cccc(F)c4)o3)ccc21	-67.9*
COc1cc(C(=O)Nc2ccc3ccccc3c2)cc(OC)c1OC	88.5
OCC1CCCN(C(=S)Nc2ccc(Nc3ccccc3)cc2)C1 (stereo not given)	-130.1*
CC(=O)c1c(C)[nH]c(C(=O)OCCOc2ccccc2)c1C	66.8
COc1ccc(OC)c(Cc2nnc(CCC(=O)N3CCCCCC3)o2)c1	-73.7*
C(=C\c1ccccc1)/C=N/N1CCN(c2ccccn2)CC1	-152.9*
Cc1cc2c(C)cc(=O)[nH]c2cc1NC(=O)CCl	-69.8*
COc1ccc(OC)c(-c2cc(C(=O)Nc3c(C)nn(Cc4ccccc4C)c3C)no2)c1	60.3
COc1cc(SC)ccc1C(=O)Nc1ccc(Cl)cn1	99.7
COc1ccccc1NC(=O)N1CCC(c2nc3cc(C)c(C)cc3[nH]2)CC1	74.3
Cc1ccc(C(=O)c2cc([N+](=O)[O-])ccc2N2CCOCC2)c(C)c1	97.7
O=C(Nc1ccccc1C(=O)Nc1ccc2c(c1)OCO2)c1ccco1	-73.7*
Cc1ccc2nc(/C(C#N)=C\c3ccc(N4CCOCC4)o3)[nH]c2c1	-231.3*
O=C(NCc1ccco1)c1noc2c1CCCCC2	-76.7*
C/C(=N\NC(=O)c1ccc2c(c1)OCCO2)c1ccccc1	72.9
Cc1occc1C(=O)N/N=C/c1ccccn1	-84.1*
CCCc1cc(C(=O)Nc2ccc(F)cc2F)no1	-116.0*
Cc1ccc(C(=O)Nc2ccc3c(c2)CCC3)cc1S(=O)(=O)N1CCOCC1	-108.2*
CN(C)/C=C/C(=O)c1ccc(Cl)c([N+](=O)[O-])c1	-73.2*
Oc1ccc(Nc2nc(-c3ccc4ccccc4c3)cs2)cc1	-210.0*
COC(=O)c1sccc1NC(=O)COc1ccc(Cl)cc1Cl	-161.7*
O=C(Nc1ccc2c(c1)CCC2)c1cccc(OC(F)F)c1	-125.6*
Oc1ccc(C=Nc2ccccc2-c2nc3ccccc3[nH]2)c(O)c1	-124.7*
Clc1ccc(C#Cc2cccnc2)cc1	-186.6*
CC(=O)c1ccc(NC(=O)Nc2cccc(Cl)c2)cc1	-82.3*
SMILES	aSyn 5UTR act
O=C(CC(=O)c1ccccc1)Nc1ccc(Cl)cc1	-173.6*
O=C1C(Nc2ccc(O)cc2)=C/C(=N/S(=O)(=O)c2cccs2)c2ccccc21	113.8
CC(C)N1C(=O)S/C(=C\c2ccc(-c3ccc(Cl)c(C(=O)O)c3)o2)C1=O	-127.7*
CCN(CC)Cc1c(O)ccc2c1O/C(=C\C=C\c1ccccc1)C2=O	-438.5*
N#Cc1ccc(NC(=O)Nc2ccc(Oc3ccc(NC(=O)Nc4ccc(C#N)cc4)cc3)cc2)cc1	73.7
Nc1nc(N2CCN(c3ccccn3)CC2)nc2ccccc12	-118.1*
O=C(O)CCCC(=O)Nc1ccc(OCc2nc3ccccc3s2)cc1	-67.4*
C=CCn1c(=O)c(C(=O)Nc2ccccc2C)c(O)c2ccccc21	-155.5*
Cc1cccc(C(=O)O/N=C(\N)c2ccc(Br)cc2)c1	-211.4*
Cc1[nH]nc(Nc2ccc(C(C)C)cc2)c1[N+](=O)[O-]	-150.9*
CCCc1ccc2oc(C(=O)N3CCCC3)c(C)c2c1	-178.9*
COc1ccc(/C(N)=N/OC(=O)c2ccc(C)c([N+](=O)[O-])c2)cc1	-165.4*
Clc1ccc(OCCCN2CCCCC2)c(Br)c1	-87.8*

High-throughput results from PubChem BioAssay.
